Assay results published in the supplement of paper PMC12632987.

T1: USP38, Q8NB14
T1 chain: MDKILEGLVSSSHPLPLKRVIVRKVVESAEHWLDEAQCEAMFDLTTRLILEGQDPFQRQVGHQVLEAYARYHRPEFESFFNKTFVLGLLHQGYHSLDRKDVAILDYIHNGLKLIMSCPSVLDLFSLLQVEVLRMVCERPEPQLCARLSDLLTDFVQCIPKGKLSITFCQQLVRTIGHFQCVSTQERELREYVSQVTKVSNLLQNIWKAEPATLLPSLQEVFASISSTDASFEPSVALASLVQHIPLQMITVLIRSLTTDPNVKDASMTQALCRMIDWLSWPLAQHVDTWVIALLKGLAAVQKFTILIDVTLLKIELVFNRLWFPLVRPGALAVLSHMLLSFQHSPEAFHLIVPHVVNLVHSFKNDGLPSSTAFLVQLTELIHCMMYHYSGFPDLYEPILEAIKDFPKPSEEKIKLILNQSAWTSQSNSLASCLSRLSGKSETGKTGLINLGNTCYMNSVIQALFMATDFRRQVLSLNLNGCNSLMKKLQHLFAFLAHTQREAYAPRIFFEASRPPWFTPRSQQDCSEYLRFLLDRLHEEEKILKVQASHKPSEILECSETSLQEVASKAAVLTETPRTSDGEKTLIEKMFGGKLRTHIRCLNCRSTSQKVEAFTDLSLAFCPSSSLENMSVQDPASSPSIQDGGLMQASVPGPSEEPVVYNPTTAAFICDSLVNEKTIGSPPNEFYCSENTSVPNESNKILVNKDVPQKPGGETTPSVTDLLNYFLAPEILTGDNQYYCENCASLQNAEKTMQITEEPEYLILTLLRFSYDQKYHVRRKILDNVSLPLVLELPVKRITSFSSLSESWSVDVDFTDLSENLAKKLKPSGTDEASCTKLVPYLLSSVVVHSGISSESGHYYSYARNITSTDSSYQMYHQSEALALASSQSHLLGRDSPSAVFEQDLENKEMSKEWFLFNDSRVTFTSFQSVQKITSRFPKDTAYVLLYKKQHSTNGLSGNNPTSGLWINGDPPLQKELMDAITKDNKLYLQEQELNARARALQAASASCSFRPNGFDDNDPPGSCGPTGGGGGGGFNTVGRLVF


Tests used:
UCHL1, P09936 = assay: median log2 fold change of GCK-ALFA target abundance (FLAG IP / Myc IP barcode read proportion) (log2 ratio); each designed protein is fused to an ALFA-tag nanobody in HEK293 cells to bring the named protein to FLAG-tagged glucokinase (GCK); Myc marks an untargeted standard; higher = target protein stabilised (more abundant); conditions: target protein: 3xFLAG-MCP-GCK-ALFA reporter; HEK293 landing pad (RPLP)
Sequence of UCHL1, P09936 (P09936 whole entry, looked up, the tested form may be a part): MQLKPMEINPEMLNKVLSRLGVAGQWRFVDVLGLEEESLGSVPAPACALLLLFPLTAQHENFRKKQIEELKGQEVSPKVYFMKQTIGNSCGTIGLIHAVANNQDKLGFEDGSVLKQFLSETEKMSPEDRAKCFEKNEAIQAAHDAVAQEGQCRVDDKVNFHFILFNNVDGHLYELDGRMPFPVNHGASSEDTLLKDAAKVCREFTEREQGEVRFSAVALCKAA
In short: (§1)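 HEK293 landing-pad cells received a recombined binder library fused to the ALFA nanobody and were induced with 2 μg mL^−1 doxycycline, then transfected with a plasmid encoding a FLAG-tagged target and a Myc-tagged standard. Lysates were collected after 48 h for anti-FLAG and anti-Myc immunoprecipitation, and the circular RNA barcodes were reverse transcribed, amplified and sequenced. Target abundance for each binder is the median log2 ratio of FLAG to Myc barcode read proportions. Barcodes had to reach a proportion of at least 10^−7 in both replicates, each binder needed at least 3 barcodes per replicate, a pseudocount of 10^−6 was applied, and the two replicates were pooled.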

USP38, Q8NB14 = target: T1, USP38, Q8NB14; assay: as above; conditions: target protein: 3xFLAG-MCP-GCK-ALFA reporter; HEK293 landing pad (RPLP)
In short: as §1

Binder | median log2 fold change (UCHL1, P09936) | median log2 fold change (USP38, Q8NB14)
uchl1_89_7593 (protein) EEARLAAARAKLREVLARTRAAVEAILARLGEPRPELVALLDAIFEAAEKAIADPAKAEEYVEKAEAAAREFVELAPEEFRSDFRMALGRLINRLLGYAA | 0.0394 | 
uchl1_89_7594 (protein) EEERLAAARAYLRRVLAETRARVEAILARLGRPDPALVAAAEAIFEAAELAIEEPERAEEYVARAEEAARQLVELAPPEYRADFRMALGRLINRLRGYAA | 0.173 | 
uchl1_89_7577 (protein) EEERLEAARERLRRILARTRAEVERLLARLGEVPPELRAALDAFFAAAEAAIADPSTAEAALAEAEAAARRLVELAPPEYRASFRLALGRLVNALLGYAA | 0.111 | 
uchl1_89_7590 (protein) EEAKAKAARARLERVLAATEAALRRLLARLGAPDPALVAALDALLAAARAALADPATAAAHLAAAEAAARRLVELAPPEVRASVRLATGRLVNALRGYVA | -0.00562 | 
usp_38_diff_out_13_133_50 (protein) SMEEEEKKEALKKFEELIKEAREAIEKAKKALEEGDLDKAWEYLGKAAGLLMEARELRTRELRDDPELYKEAKKKLEEVEKELNEVIDKVVEAEEKAFLA |  | 0.322
uchl1_2_7573 (protein) KTVFVGIKVTLEAYDEKTGKTYRSTRTLIFTEEALEKAAEEVKELALNFKDAVGVPVTVNVHIVSTDEEVLERLKKLLEEMAKELAKEGITVNISGEVVK | -0.366 | 
uchl1_89_7588 (protein) EEERRRAARERLERVLAATRARLEALLARLGEPDPALVAALEALFAAARRALEDPATAAEALAAAEAAARRLVELAPPEVRASVRLAVGRLVNRLRGYVA | -0.164 | 
uchl1_2_7572 (protein) KTVFVGVKVTLTAYDEKTGKTYKSTRTLIFTESALEAAAKEIEELALNFQDAVGVPVKVDVHVVSTDEEVLKRLKELLEKMAKKLAKKGIEVNISGEVVK | -0.571 | 
usp_38_diff_out_11_94_49 (protein) DEEIETNLFLMRYQFSQIVDLALTIDRETAAKVLRLANEAMEILKSGGPLEEVNKKLEEIKKVFNEAAAKSKENTEKLTAEANALLEKAKEYAEKAIKLR |  | 0.33
usp_38_diff_out_10_51_3 (protein) SREEEAERLLEEMEELVEKIKTSDLKTATAYFYQLINLTARLEALDPSYAERALELLKEAAKELLEKGGDKEDIIFALRFKAAATGSKVLEKAAEYVEKL |  | 0.18
uchl1_89_7582 (protein) EEERLARAREHLRRVLAKTRAALDRLIARLGEPDPELVAAHEELLAAAEAAIADPERAEEYLAKAEEAAVRLVELAPPERRASFRLAVGRLINTLLGYAA | -0.405 | 
uchl1_89_7584 (protein) EEARRAAARERLRRVLAATRERLEALMAKWGVADPEAVAALEELFRHAELAIEDPERAEEALAKAEEAAKRLLALAPEERRADVRMATGRLLNRLLGYVA | -0.114 | 
uchl1_89_7583 (protein) EEEREAAARARLRAILAATRAALERLIARWGVRDPEAQAALDALFANAERAIADPSTAAEALAKAEEAARRLLALAPPEKRADVRLATGRLLNALLGYVA | -0.0264 | 
usp_38_diff_out_10_51_1 (protein) SVEEAKKRIEELMKEVEEVFKTGSDGEILRKSLNALNELTEIAKEYPEVKEEVIEAMVRIVELTKPNPELYEDMTFAARFKAATVSDEVAEKVREKIAAL |  | 0.235
usp_38_diff_out_13_133_51 (protein) AAKEEALAAAQARFDALLADAQAAIDAAEAALAAGDLDAAWAAVGRAAGLLREAREHRTRELRDDPAAYAAAQARLDAVEKRLNAVIDRVAAAERARFLA |  | 0.142
uchl1_89_7580 (protein) EEERLRRARERLRRVLEATRAEVERLIARLGEPDPALVAAAEELFAAAEAALEDPERAAEYLARAEAAARRLVELAPPERRASFRLAVGRLVNTLLGYAA | 0.043 | 

Binder | median log2 fold change (UCHL1, P09936) | median log2 fold change (USP38, Q8NB14)
uchl1_89_7579 (protein) EEERLARARERLRRVLAATRAELARLEARIGEVSPELAAARDALFAAAEAAIADPALAAAQLEAAEAAARRLVALTPPELRASVRLATGRLLNRLLGYAA | -0.16 | 
uchl1_89_7595 (protein) AAERAAAARARLRRVLAATRAELDRLVARMGERDPELLAALEAFFAAAEAALADPSTAAAALAAAEAAAKRAVELAPERYRASFRLALGRLLNALRGYVA | -0.1 | 
uchl1_89_7576 (protein) AEARAQAARARLRAVLAATRAEVERLLARLGEVDPALRAAFDAFFAAAEAAIADPSTAAAALAAAEAAARRLVELAPPEYRASFRLATGRLLNLLRGYAA | -0.0383 | 
uchl1_89_7578 (protein) EAARLAAARARLRRVLAATRAEVERLLARLGEVPPELRAAFDAFFAAAEAAIADPSTAAEALAAAEAAARRLVELAPPEYRASFRLATGRLLNALRGYAA | 0.184 | 
uchl1_89_7574 (protein) DPRLDPATAARLRAIAERTEAALRRILTKAGVPQATIDAFLALVRAAADTTIADRAAAPAQLAALEAALRALTARVDPATAANVRLAMGPLLRLLEGVAQ | -0.0395 | 
usp_38_diff_out_10_51_2 (protein) SVEEAREEIEELLEEVEEVFKTGSLDEQLRAGLNALNRLREIALEYPEVEEEVIEAMVRIVELAKPNPELYEDMKFAARFKAATVNDEVAERVRERIDAL |  | 0.0864
uchl1_89_7575 (protein) EAARREAARARLRRILAATEARVAALLARLGEVPPELAAARDAFFAAARAAIDDPATAAAALAAAEAAARRLVELAPPEYRASFRLATGRLLNALRGWAA | 0.127 | 
uchl1_89_7596 (protein) EEERRAAARARLRRVLAATRAKLEELIARMGERDPELLAELEAFFAAAEAALEDPETAEAALAAAEEHAVRAVELAPEEYRASFRLALGRLLNALLGYVA | -0.537 | 
uchl1_89_7591 (protein) EAERLERARAHLREVLARTRERVEAIIARLGEPDPALVAARERVFAAAERAIADPARAAEYVAEAEAAARELVALAPPEFRSDFRMALGRLINRLLGYAA | 0.0711 | 
uchl1_89_7587 (protein) EEARREAARARLERVLAKTRARLEALLARMGAPDPAMVAALDALFDAARTALADPATAEAALAEAEAAARRLVELAPEEVKASVRLATGRLVIALRGYLA | -0.0889 | 
uchl1_2_7571 (protein) ETVFVGVLVTLRARDAETGKEYRSRRTFIFTEDSIEALAEEIRELALAFQADVGVPVTVDIHIYSTKKEVVEKTKKVLEEMAKELAKEGITVNITGTVVK | -0.528 | 
uchl1_89_7581 (protein) EAARLERAKAKLRAVLAATRAALDRLIARLGEPDPALVAARDALFAAAEAAIADPARAAEYLARAEAAARRLVELAPPERRASFRLAAGRLVNTLLGFAA | -0.302 | 
uchl1_89_7592 (protein) DAARLAAARARLRRVLERTRARVEAIIARLGRPDPAMVAAAEAVFAAAERAIADPARAAEWVARAEAAARELVALAPPEYRSDFRMALGRLVNALLGYAA | -0.157 | 
uchl1_89_7589 (protein) AAAREAAARARLEAVLAKTRAELERLLARLGAPDPEMVAALEALFDAARRALADPETAEAALAETEAAARRLVELAPEEVRASVRLAVGRLVIALEGYRA | 0.16 | 
uchl1_89_7586 (protein) EEERLAAARARLRRILAATRAELERLIASLGVRDPALEAALAAFFAHARRAIEDPATAEEALAAAEAAARELLALAPPEKRADFRLATGRLLNALLGYRA | 0.158 | 
usp_38_diff_out_13_133_52 (protein) AEEEEELKRRKEEFDKLIAEARKAIKDAKAALAAGDLDAAWAAAGKAAGLLMKAREHRTEKLRDDPELYEEAKKKLDEVEKELNEVIDAIVAAERERFLA |  | 0.302
